Data taken from the supplement of paper PMC8728848.
The full list was thinned out, with the strongest signals kept by preference.

Experiments:
Assay in all cases: glycan array binding signal (z-score within array); higher = stronger binding
Conditions in all cases: glycan notation: IUPAC condensed, linker removed
[1] = molecular target: Fuc(a1-2)Gal(b1-3)[Fuc(a1-4)]GlcNAc(b1-2)Man(a1-3)[Fuc(a1-2)Gal(b1-3)[Fuc(a1-4)]GlcNAc(b1-2)Man(a1-3)]Man(b1-4)GlcNAc(b1-4)GlcNAc
How it was run: (§1)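 Negative Z-scores can be read as non-binding. The Z-score is calculated within each array and then averaged across arrays of one protein sequence at different concentrations or buffers and across linkers. Arrays, 3228 in all, were curated from the Consortium for Functional Glycomics database and kept only where the protein sequence was available.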

[2] = molecular target: Fuc(a1-2)[Gal(a1-3)]Gal(b1-4)GlcNAc(b1-3)GalNAc
How it was run: as §1

[3] = molecular target: Fuc(a1-2)[Gal(a1-3)]Gal(b1-4)GlcNAc(b1-6)GalNAc
How it was run: as §1

[4] = molecular target: Fuc(a1-2)[Gal(a1-4)]Gal(b1-4)GlcNAc
How it was run: as §1

[5] = molecular target: Fuc(a1-2)[GalNAc(a1-3)]Gal(b1-3)GlcNAc(b1-2)Man(a1-3)[Fuc(a1-2)[GalNAc(a1-3)]Gal(b1-3)GlcNAc(b1-2)Man(a1-6)]Man(b1-4)GlcNAc(b1-4)[Fuc(a1-6)]GlcNAc
How it was run: as §1

[6] = molecular target: Fuc(a1-2)[GalNAc(a1-3)]Gal(b1-4)[Fuc(a1-3)]GlcNAc(b1-3)GalNAc
How it was run: as §1

[7] = molecular target: Fuc(a1-3)[Gal(b1-4)]GlcNAc(b1-3)Gal(b1-3)[Fuc(a1-4)]GlcNAc
How it was run: as §1

[8] = molecular target: Fuc(a1-3)[Gal(b1-4)]GlcNAc(b1-3)Gal(b1-4)[Fuc(a1-3)]GlcNAc(b1-3)Gal(b1-4)[Fuc(a1-3)]GlcNAc
How it was run: as §1

[9] = molecular target: Fuc(a1-3)[Gal3S(b1-4)]GlcNAc6S
How it was run: as §1

[10] = molecular target: Fuc(a1-4)GlcNAc
How it was run: as §1

[11] = molecular target: Gal(a1-3)Gal(b1-4)GlcNAc
How it was run: as §1

[12] = molecular target: Gal(a1-4)Gal(b1-3)GlcNAc(b1-2)Man(a1-3)[Gal(a1-4)Gal(b1-3)GlcNAc(b1-2)Man(a1-6)]Man(b1-4)GlcNAc(b1-4)GlcNAc
How it was run: as §1

[13] = molecular target: Gal(b1-3)Gal(b1-4)GlcNAc
How it was run: as §1

[14] = molecular target: Gal(b1-3)GalNAc(b1-3)Gal
How it was run: as §1

[15] = molecular target: Gal(b1-3)GalNAc(b1-4)Gal(b1-4)Glc
How it was run: as §1

[16] = molecular target: Gal(b1-3)GlcNAc(b1-3)Gal(b1-4)Glc
How it was run: as §1

[17] = molecular target: Gal(b1-3)GlcNAc(b1-3)Gal(b1-4)GlcNAc
How it was run: as §1

[18] = molecular target: Gal(b1-3)GlcNAc(b1-3)Gal(b1-4)GlcNAc(b1-2)Man(a1-3)[Gal(b1-3)GlcNAc(b1-3)Gal(b1-4)GlcNAc(b1-2)Man(a1-6)]Man(b1-4)GlcNAc(b1-4)GlcNAc
How it was run: as §1

[19] = molecular target: Gal(b1-3)GlcNAc(b1-3)Gal(b1-4)GlcNAc(b1-2)[Gal(b1-3)GlcNAc(b1-3)Gal(b1-4)GlcNAc(b1-6)]Man(a1-6)[Gal(b1-3)GlcNAc(b1-3)Gal(b1-4)GlcNAc(b1-2)Man(a1-3)]Man(b1-4)GlcNAc(b1-4)[Fuc(a1-6)]GlcNAc
How it was run: as §1

[20] = molecular target: Gal(b1-3)GlcNAc(b1-3)Gal(b1-4)GlcNAc(b1-3)Gal(b1-4)GlcNAc(b1-2)[Gal(b1-3)GlcNAc(b1-3)Gal(b1-4)GlcNAc(b1-3)Gal(b1-4)GlcNAc(b1-6)]Man(a1-6)[Gal(b1-3)GlcNAc(b1-3)Gal(b1-4)GlcNAc(b1-3)Gal(b1-4)GlcNAc(b1-2)Man(a1-3)]Man(b1-4)GlcNAc(b1-4)[Fuc(a1-6)]GlcNAc
How it was run: as §1

[21] = molecular target: Gal(b1-3)GlcNAc(b1-3)Gal(b1-4)GlcNAc(b1-6)[Gal(b1-3)GlcNAc(b1-3)]Gal(b1-4)Glc
How it was run: as §1

[22] = molecular target: Gal(b1-3)GlcNAc6S
How it was run: as §1

[23] = molecular target: Gal(b1-3)[Fuc(a1-4)]GlcNAc(b1-3)Gal(b1-3)[Fuc(a1-4)]GlcNAc
How it was run: as §1

[24] = molecular target: Gal(b1-3)[Neu5Ac(a2-6)]GlcNAc(b1-4)Gal(b1-4)Glc
How it was run: as §1

[25] = molecular target: Gal(b1-4)GlcNAc(b1-2)Man(a1-3)[Man(a1-6)]Man(b1-4)GlcNAc(b1-4)GlcNAc
How it was run: as §1

[26] = molecular target: Gal(b1-4)GlcNAc(b1-2)[Gal(b1-4)GlcNAc(b1-4)]Man(a1-3)[Gal(b1-4)GlcNAc(b1-2)[Gal(b1-4)GlcNAc(b1-6)]Man(a1-6)]Man(b1-4)GlcNAc(b1-4)GlcNAc
How it was run: as §1

[27] = molecular target: Gal3S(b1-4)GlcNAc
How it was run: as §1

[28] = molecular target: Gal6S(b1-3)GlcNAc6S
How it was run: as §1

[29] = molecular target: GalNAc(a1-3)GalNAc
How it was run: as §1

[30] = molecular target: GalNAc(a1-3)GalNAc(b1-3)Gal(a1-4)Gal(b1-4)GlcNAc
How it was run: as §1

B1: B160 (Bifidobacterium sp) (protein)
chain: MVSHNKRIVAALAAVAAMGIGLAGCGGSDTAGDTKSGSDGGVVNITYMHRLPDSEGMTLVNDIVAKWNKEHPNIQVKATKFDGNAADMIKKLETDVKAGNAPDLAQVGYAEVPEVFTKGLLQDVTDEAAKYKDDFASGPFALMQVDGKTYGLPQDTGPLTYFYNAAEFEKLGITVPKTADELIETAKKTAAQGKYIMTFTPDEAMMMMSGQAGASGPWYKVDGNSWVVNTQTKGSKAVADVYQQLIDNKAALTNPRWDASFDNSIQSGQLIGTVAAAWEAPLFIDSAGGTGAGEWKVTQLGDWFGNGTKTGANGGSGVAVLKGSKHPAEAMEFLDWFNTQVDDLVSQGLVVAATTADAKTPQKWSDYFSGQDVMAEFKTANDNMGDFTYMPGFSAVGAAMKQTAAKAADGSAKVSDVFDTAQKTSVDTLKNLGLSVKE
[1]
  glycan array binding signal (z-score): -0.134
[2]
  glycan array binding signal (z-score): -0.168
[3]
  glycan array binding signal (z-score): -0.163
[4]
  glycan array binding signal (z-score): -0.15
[5]
  glycan array binding signal (z-score): -0.126
[6]
  glycan array binding signal (z-score): -0.135
[7]
  glycan array binding signal (z-score): -0.164
[8]
  glycan array binding signal (z-score): -0.14
[9]
  glycan array binding signal (z-score): -0.145
[10]
  glycan array binding signal (z-score): -0.176
[11]
  glycan array binding signal (z-score): -0.166
[12]
  glycan array binding signal (z-score): -0.093
[13]
  glycan array binding signal (z-score): 11.7
[14]
  glycan array binding signal (z-score): 6.25
[15]
  glycan array binding signal (z-score): 8.55
[16]
  glycan array binding signal (z-score): 4.36
[17]
  glycan array binding signal (z-score): 4.98
[18]
  glycan array binding signal (z-score): 5.11
[19]
  glycan array binding signal (z-score): 8.35
[20]
  glycan array binding signal (z-score): 6.21
[21]
  glycan array binding signal (z-score): 5.45
[22]
  glycan array binding signal (z-score): 6.55
[23]
  glycan array binding signal (z-score): -0.141
[24]
  glycan array binding signal (z-score): 6.71
[25]
  glycan array binding signal (z-score): -0.176
[26]
  glycan array binding signal (z-score): -0.18
[27]
  glycan array binding signal (z-score): -0.172
[28]
  glycan array binding signal (z-score): -0.179
[29]
  glycan array binding signal (z-score): -0.173
[30]
  glycan array binding signal (z-score): -0.166
